Results on 40 sequences are retold here after the supplement of paper PMC6555819.

The assay deals with VDR:RXRa (NR concentration 270 nM, RXRa partner concentration 90 nM). The assay is described as follows: PBM binding z-score (relative to random genomic background probes); higher = stronger binding; sequences stand for … in GC…GCGATTGACAGCGTAGAATGAAGG
The protocol:
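Protein-binding microarray (Agilent 4x180K custom design, double-stranded 60-nt probes: 5' GC cap, 34-nt variable region, 24-nt constant primer region; full probe sequence given). Purified or IVT nuclear receptor:RXRα heterodimers (3:1 NR:RXRα, mostly 270:90 nM) or homodimers were incubated for 1 h in PBS with 2% milk and no ligand, then detected with Alexa488 antibodies. Fluorescence from o1-orientation probes (~5 replicates averaged) was converted to z-scores against 500 random hg19 background probes. Variable regions are seed direct-repeat (DR0–DR5) sites, all their single-nucleotide variants and half-site ablations.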
For the sequence TTACCCAGGTGAAAGGTCGTTGATGCACGCCTTG, the PBM binding z-score worked out at 3.08.
The figure for GCTGCTAGGTCAGGTGGGTCAGCTAACGGGTACG is 2.75.
TAGCCTAGTTCATTGGGCCAGTATAGTACGCATC displayed a PBM binding z-score of 1.17.
The figure for CGAACTAGGTCAAGGATAGTGAATCTCCGCACGC is 1.19; for TCTATTTGGTCAAAGGTCACACACTCGAAATGCG it is 5.41; for CCGATTGGGGCATAAGGTTACCATAAGCCAGCCC it is 0.31.
With ACTTACGGGTGAACGAGGTTATAGCACGCGTATA, the PBM binding z-score stood at 5.33.
The figure for GCTTGTAGATCAAGGTTCAGAAAGACTAAGCTAA is 0.919; for CGAATTAGGTCATTGACAGGACAGTGAATAGTAA it is 2.3.
As for ACAGACAGGTGCGTGAAGGTAACTCAGCTGGACG, the PBM binding z-score was -0.488.
The figure for GCGACTGGGGCAAAGCATGTTACCATAAGGTTGG is -0.497; for TGAAGGAGGTTAAAGATCAGGGAACGTGGCGTCG it is 1.24; for CCGACTGGGGCAAAGGTTATCATACTCAGTACGA it is 1.46.
The figure for GCTAGCAGGCCATTTGGGTCAATCAATGACGGGC is 0.778; for TCATATAGGGAAAGGTGAAAGTCGAACGATATGA it is 0.965; for TAATATAGGTAAAGGTGAAAGTCGAACGATATGA it is 1.
As for TCATTTAGGTAAACAGGTGAAAGTCCGTAAGTTA, the PBM binding z-score was 1.26.
Take GCAGACAGGTGAAACGCAGGGAACTCAGGGTGGC: the PBM binding z-score is -0.604.
The sequence CAAACTAGGTCAAGAGGTCATAGTCCGCTTCCCG displayed a PBM binding z-score of 5.59.
Sequence TCTTGTAGATCAGCCGGTTAAGAAAGCTGGCCAA returned a PBM binding z-score of -0.00365.
In the case of GATACAGGGTCAGCTAGAGGCCATAGTATGGAAA, the PBM binding z-score was 4.05.
Sequence TCTAGCAGGCCAGTGGGTCACTCAAGAGGTACGG displayed a PBM binding z-score of 0.297.
On to ACAGACAGGTGAGTAAAGGTAACTCAGCTGGACG, for which the PBM binding z-score is -0.139.
In the case of CCTCGGAGGACAGCAGGTCAGAGCTGTCCGCTTT, the PBM binding z-score is -0.115.
Under CCGACTGGGGCAAAGGTTACCTTACTCAGTACGA stands 1.21.
Under CCTATCAGGCCAATCTGGGTCACTCAAGGCTTGA stands 0.878.
On to GCTCGGAGGACAAGGTCAGAACTTTGTCCGTAGA, for which the PBM binding z-score was 1.37.
The figure for GTACCAAGGTGAATACGTCGTTGATGAGTAGGCG is -0.262; for ATCTCTAGGTAACCAAGTTCAGTGGATGCCGAAC it is 4.04.
In the case of GCTATTAGTTGAAGGGGCAACCGAATGATTCTCG, the PBM binding z-score is -0.246.
The figure for AGAATGACGTTATTAAGATCAGGGAATTGCGGTC is -0.00436.
Under GCTCGGAGTACAAGGTCAGAGCTTTGTCCGTAGA stands 1.48; under CAAACTAGGTCAAGGTCAAAGTTGGTTTGTGCCA, 5.16; under CCTGCTAGGTCGATGGTCAGCTAAAGCAGCTCGC, -0.292.
The figure for TTTAGTTGGTCACGGAGGTCACACACGACGGGTA is 6.05; for CCAGACAGGTGAAAGCTAACTCAGTCTGGTACGC it is -0.274; for CCGACTGGGGCAAGGTGACCATAACGCACAGCCA it is -0.586.
For TGTCTAAGTTCAAAGGTAACGTAAGTATCCACAC, the PBM binding z-score worked out at 4.6.
Consider AGAATGAGGTTATACGTAGATCAGGGAAGAAAGT, for which the PBM binding z-score came to 1.52.
Sequence CGTTAAAGTTCAAGGTAACGTAACAGAAAGCAGC showed a PBM binding z-score of 3.02.
